Reference: PubChem BioAssay (Tox21)
Results filed as inconclusive are left out. Calls of active or inactive are those of the source. Calls follow the shape of the dose curve; as a rule, active = well fitted activation curve with a large enough effect in the repeat runs; inconclusive = weak or mixed curves; inactive = flat fitted curve, though single readings scatter.

Experiment: A CellTox Green Cytotoxicity Assay to monitor cytotoxicity in HepG2 cells - 8 hour (AID 1224890); also: nearly all actives have a fitted effect of over 45% in size
Details: CellTox Green fluorescence; series mostly up to 76.8 µM; cytotoxicity increase: at the top concentration
Source text: National Center for Advancing Translational Sciences [NCATS]
NIH Chemical Genomics Center [NCGC]
U.S. Environmental Protection Agency [EPA]
National Institutes of Environmental Health Sciences [NIEHS]
National Toxicology Program [NTP]
Cell-based models are critical for drug discovery. Determining the natural cytotoxic effects resulting from test compounds is an essential research activity. A CellTox Green Cytotoxicity Assay to monitor cytotoxicity in real time of continues cell culture during 40 hours of the compound treatment was used to screen Tox21 10K library compounds in HepG2 cells. CellTox Green Cytotoxicity Assay is a nonlytic, homogeneous, biofluorescent method to measure cytotoxicity in cell culture after experimental manipulation. The assay system uses a proprietary asymmetric cyanine dye that is excluded from viable cells but preferentially stains the dead cell's DNA. […] Viable cells produce no appreciable increases in fluorescence. Therefore, the fluorescence signal produced by the binding interaction with dead cell DNA is proportional to cytotoxicity.
The mixture of HepG2 cell suspension and reagents were dispensed at 600cells/6 ul/well in 1536-well tissue culture treated black solid bottom plates using a Multidrop dispenser. After the assay plates were incubated at a 37 C/5% CO2 incubator for 5 hours, 23 nL of compounds dissolved in DMSO, positive and negative controls was transferred to the assay plate by a pintool work station. The plates were incubated at 37 C for 40 hours. The fluorescence intensity were measured at 0h, 8h, 16h, 24h, 32h and 40h time points using ViewLux plate reader during compound treatment.
% is scaled to controls: 0 for no effect and ±100 for the full control effect; potency is read from the fitted curve at half-maximal effect.

| Structure (SMILES) | cytotoxicity increase | Potency |
| --- | --- | --- |
| O=C(O)C(=O)Cc1c[nH]c2ccccc12 | 0.404% (inactive) | – |
| OCC(CBr)(CBr)CBr | -14.2% (inactive) | – |
| Nc1cccc(S(=O)(=O)O)c1 | 1.54% (inactive) | – |
| CCOc1ccc2nc(N)sc2c1 | 0.769% (inactive) | – |
| Cc1nnc(SCC2=C(C(=O)O)N3C(=O)[C@@H](NC(=O)Cn4cnnn4)[C@H]3SC2)s1 | 2.54% [at 35.3 µM] (inactive) | – |
| C=O | -8.5% (inactive) | – |
| CC1=NN(c2cc(Cl)c(S(=O)(=O)O)cc2Cl)C(=O)C1N=Nc1ccc(S(=O)(=O)O)cc1 (stereo not given) | -3.83% (inactive) | – |
| CCCOCCC | 1.02% (inactive) | – |
| CCCCN1C[C@H](O)[C@@H](O)[C@H](O)[C@H]1CO | 2.43% [at 35.3 µM] (inactive) | – |
| CCN(O)CC | 0.814% (inactive) | – |
| Cn1cnc2c(F)c(Nc3ccc(Br)cc3Cl)c(C(=O)NOCCO)cc21 | 8.54% [at 35.3 µM] (inactive) | – |
| Cc1cn([C@@H]2O[C@H](CO)[C@@H](O)[C@@H]2F)c(=O)[nH]c1=O | 0.468% [at 35.3 µM] (inactive) | – |
| COc1nc(C)nc(NC(=O)NS(=O)(=O)c2ccccc2OCCCl)n1 | -0.0544% (inactive) | – |
| CO[Si](C)(C)OC | -8.78% (inactive) | – |
| OCCN(CCO)CCN(CCO)CCO | -1.31% (inactive) | – |
| C[C@@H]1CN(c2c(F)c(F)c3c(=O)c(C(=O)O)cn(C4CC4)c3c2F)C[C@H](C)N1 | -9.96% [at 15.8 µM] (inactive) | – |
| Cc1ccc(C=O)s1 | – | 38.9 µM (active) |
| CCCCCCCCOC(=O)CCCCCCCCC(=O)OCCCCCCCC | -16.7% (inactive) | – |
| Cc1cc2nc(N)sc2cc1C | -0.276% (inactive) | – |
| CCCC(CCC)(C(=O)OCC)C(=O)OCC | -15.4% [at 35.3 µM] (inactive) | – |

| Structure (SMILES) | cytotoxicity increase | Potency |
| --- | --- | --- |
| COc1ccc(S(=O)(=O)Nc2nnc(CC(C)C)s2)cc1 | 0.105% [at 35.3 µM] (inactive) | – |
| CCOc1ccc(NC(N)=O)cc1 | -0.311% (inactive) | – |
| CO[C@@]1(NC(=O)CSCC#N)C(=O)N2C(C(=O)O)=C(CSc3nnnn3C)CS[C@@H]21 | -3.38% [at 35.3 µM] (inactive) | – |
| FC(F)(F)C(F)(F)C(F)(F)C(F)(F)C(F)(F)C(F)(F)C(F)(F)C(F)(F)Br | 3% [at 35.3 µM] (inactive) | – |
| CN1CCN(N)CC1 | 17.2% [at 35.3 µM] (inactive) | – |
| CCCCCCCOC(=O)CCC | -8.3% (inactive) | – |
| COC(C)CCO (stereo not given) | -0.25% (inactive) | – |
| Oc1ccccc1C=NCc1ccccc1 | 6.2% [at 35.3 µM] (inactive) | – |
| O=C1CCCc2ccccc21 | 0.317% (inactive) | – |
| C[C@]12C(=O)OC(=O)[C@H]1[C@H]1C=C[C@@H]2C1 | 0.307% (inactive) | – |
| CN(CCCN1c2ccccc2CCc2ccccc21)CC(=O)c1ccc(Cl)cc1 | 14.3% [at 35.3 µM] (inactive) | – |
| Cc1ccc(C(C)C)cc1O | 19.8% (inactive) | – |
| O=C(O[C@@H](C(=O)O)[C@@H](OC(=O)c1ccccc1)C(=O)O)c1ccccc1 | 5.79% (inactive) | – |
| CN1C(=O)CC(c2ccccc2)C1=O (stereo not given) | -19.8% [at 35.3 µM] (inactive) | – |
| Cc1cccc(C)c1NC(=O)CN1CCCCCC1 | 0.723% [at 35.3 µM] (inactive) | – |
| CCCCNC(=S)NCCCC | 1.5% (inactive) | – |
| O=C(O)c1cccc(Cl)c1Cl | -0.348% (inactive) | – |
| CC(C)C(=O)OCC(C)(C)C(O)C(C)C (stereo not given) | -4.7% (inactive) | – |
| Nc1ccc(Oc2ccc(N)c(N)c2)cc1 | 17% (inactive) | – |
| COC(=O)c1ccc2cc(C(=O)OC)ccc2c1 | -0.23% [at 15.8 µM] (inactive) | – |
